{
  "source": "PubChem BioAssay",
  "note": "Active and inactive are the calls of the source.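 The calls were made as follows: active = viability loss from added drug above about 55%, and viability with drug at most 40%, in both replicates (limit read from the data, passing the limit was not always enough); inconclusive = both conditions met in only one replicate; inactive = neither replicate meets both conditions.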",
  "data": [
    {"test": "reversal of MRP1-mediated doxorubicin resistance, pilot screen, H69AR cells, doxorubicin co-treatment (AID 601)", "details": "H69AR cells + 2 uM doxorubicin, CellTiter-Glo, 72 h; at 10 µM; stronger effect = higher value", "values": [
      {"smiles": "CC(CCc1ccccc1)NC(=O)C1CCCN(c2nnc(-n3cccc3)s2)C1", "note": "(stereo not drawn)", "differential viability (reversal)": "0.56% (inactive)"},
      {"smiles": "O=C(c1cc(C2CC2)on1)N1CCN(C(c2ccccc2)c2ccccc2)CC1", "differential viability (reversal)": "-6.88% (inactive)"},
      {"smiles": "O=C(C1COc2ccccc2O1)N1CCCC1", "note": "(stereo not drawn)", "differential viability (reversal)": "1.71% (inactive)"},
      {"smiles": "CCCCOC(=O)Nc1nc2ccc(OC)cc2s1", "differential viability (reversal)": "16.4% (inactive)"},
      {"smiles": "CCn1cc(C(=O)NCC2CCCO2)c(=O)c2cc(S(=O)(=O)N(C)C3CCCCC3)ccc21", "note": "(stereo not drawn)", "differential viability (reversal)": "-11.5% (inactive)"},
      {"smiles": "CCCNC(=O)CS(=O)(=O)Cc1nc(-c2cccc(OC)c2)oc1C", "differential viability (reversal)": "-3.96% (inactive)"},
      {"smiles": "CC(=O)C1=C(N2CCCCC2)CCC1=O", "differential viability (reversal)": "11.5% (inactive)"},
      {"smiles": "CCOC(=O)C1CCN(Cc2ccc(F)c(Br)c2)CC1", "differential viability (reversal)": "-7.29% (inactive)"},
      {"smiles": "Cc1ccc(N(C(=O)c2ccncc2)C2C=CS(=O)(=O)C2)cc1", "note": "(stereo not drawn)", "differential viability (reversal)": "5.2% (inactive)"},
      {"smiles": "COc1ccc(CCNC(=O)C2(C)CCC(=O)N2Cc2ccc3c(c2)OCO3)cc1OC", "note": "(stereo not drawn)", "differential viability (reversal)": "5.6% (inactive)"},
      {"smiles": "COc1ccc(C2c3c(oc4ccccc4c3=O)C(=O)N2c2ccc(C)cn2)cc1OC", "note": "(stereo not drawn)", "differential viability (reversal)": "23.3% (inactive)"},
      {"smiles": "CCn1cc(C(=O)NCCCOC)c(=O)c2cc(S(=O)(=O)N(C)C)ccc21", "differential viability (reversal)": "-23.8% (inactive)"},
      {"smiles": "Cc1cc(C)nc(/N=C2\\NC(=O)CC(C(=O)O)N2c2ccc(Cl)cc2)n1", "note": "(stereo not drawn)", "differential viability (reversal)": "3.08% (inactive)"},
      {"smiles": "O=C(O)c1ccccc1S(=O)(=O)NCC(O)COc1ccc(Br)cc1", "note": "(stereo not drawn)", "differential viability (reversal)": "6.29% (inactive)"},
      {"smiles": "COC(=O)Cn1c(=NC(=O)CSCC(=O)Nc2cc(C)on2)sc2ccccc21", "differential viability (reversal)": "3% (inactive)"},
      {"smiles": "COc1ccc(S(=O)(=O)N(CC(=O)N2CCN(c3ccccc3OC)CC2)c2ccccc2)cc1", "differential viability (reversal)": "-8.61% (inactive)"},
      {"smiles": "CCOc1ccccc1NC(=O)CC1Nc2cc(C)c(C)cc2NC1=O", "note": "(stereo not drawn)", "differential viability (reversal)": "-25.8% (inactive)"},
      {"smiles": "COc1ccc(N2Cc3ccccc3C2)cc1Cl", "differential viability (reversal)": "-4.19% (inactive)"},
      {"smiles": "CCOC(=O)C(CC)n1nc(C)n2c(cc3sccc32)c1=O", "note": "(stereo not drawn)", "differential viability (reversal)": "0.895% (inactive)"},
      {"smiles": "CCOC(=O)C(CC)(CCC(=O)O)c1csc(N)n1", "note": "(stereo not drawn)", "differential viability (reversal)": "7.83% (inactive)"},
      {"smiles": "CCOc1ccc(NC(=O)CN2C(=O)C3CCCN3C2=O)cc1", "note": "(stereo not drawn)", "differential viability (reversal)": "3.86% (inactive)"},
      {"smiles": "CCOC(=O)N1CCN(C(=O)COc2ccc(S(=O)(=O)NC(C)C)cc2)CC1", "differential viability (reversal)": "0.365% (inactive)"},
      {"smiles": "O=C(NC1CCCc2ccccc21)c1ccc(CNc2c(N3CCOCC3)c(=O)c2=O)cc1", "note": "(stereo not drawn)", "differential viability (reversal)": "14.2% (inactive)"},
      {"smiles": "CNC(=O)c1ccsc1NC(=O)c1ccccc1", "differential viability (reversal)": "-3.68% (inactive)"},
      {"smiles": "N#Cc1cc2c(nc1SCC(=O)N1CCCCC1)CCCC2", "differential viability (reversal)": "1.21% (inactive)"},
      {"smiles": "COc1ccc(N2CCN(c3oc(COc4ccccc4Cl)nc3C#N)CC2)cc1", "differential viability (reversal)": "8.78% (inactive)"},
      {"smiles": "COc1ccccc1S(=O)(=O)Cc1ccc(C(=O)N2CCN(c3ccc(C)cc3)C(C)C2)o1", "note": "(stereo not drawn)", "differential viability (reversal)": "-48.4% (inactive)"},
      {"smiles": "CCOC(=O)N1CCC(c2cc(=O)n3[nH]c(C)c(-c4ccc(F)cc4)c3n2)CC1", "differential viability (reversal)": "-44.2% (inactive)"},
      {"smiles": "O=C1CCCC2=C1C(c1cccc(Br)c1)n1nc(-c3ccco3)nc1N2", "note": "(stereo not drawn)", "differential viability (reversal)": "2.4% (inactive)"},
      {"smiles": "CCc1ccccc1NC(=O)c1cnc2n(c1=O)CCS2", "differential viability (reversal)": "3.48% (inactive)"},
      {"smiles": "CC(CCc1ccco1)NC(=O)Cn1ncc2c1-c1ccccc1OC2", "note": "(stereo not drawn)", "differential viability (reversal)": "11.9% (inactive)"},
      {"smiles": "COc1cccc(NC(=O)C2CCCN(S(=O)(=O)c3cccc4cccnc34)C2)c1", "note": "(stereo not drawn)", "differential viability (reversal)": "-6.64% (inactive)"},
      {"smiles": "COc1ccc(C(=O)Nc2nncs2)c(OC)c1", "differential viability (reversal)": "6.36% (inactive)"},
      {"smiles": "CNC(=O)c1ccccc1NC(=O)c1c(O)c2c([nH]c1=O)CCCC2", "differential viability (reversal)": "8.66% (inactive)"},
      {"smiles": "Cc1occc1C(=O)N1CCN(Cc2ccccc2)CC1", "differential viability (reversal)": "3.23% (inactive)"},
      {"smiles": "CN(C)CCCN1C(=O)CSC1c1ccccc1", "note": "(stereo not drawn)", "differential viability (reversal)": "4.35% (inactive)"},
      {"smiles": "CCc1ccc(N(CC(=O)NC2CCCC2)S(=O)(=O)c2c(C)noc2C)cc1", "differential viability (reversal)": "3.79% (inactive)"},
      {"smiles": "CSc1cccc(NC(=O)C2CCN(S(=O)(=O)c3ccc(F)cc3)CC2)c1", "differential viability (reversal)": "-0.92% (inactive)"},
      {"smiles": "O=C(CSc1nnc(Cn2c(=O)sc3ccccc32)n1-c1ccccc1)Nc1nccs1", "differential viability (reversal)": "0.24% (inactive)"}
    ]},
    {"test": "reversal of MRP1-mediated doxorubicin resistance, pilot screen, H69AR cells, doxorubicin co-treatment (AID 601)", "details": "H69AR cells + 2 uM doxorubicin, CellTiter-Glo, 72 h; measured here: viability with 2 uM doxorubicin; at 10 µM; stronger effect = lower value", "units": {"viability": "%"}, "values": [
      {"smiles": "CC(CCc1ccccc1)NC(=O)C1CCCN(c2nnc(-n3cccc3)s2)C1", "note": "(stereo not drawn)", "viability": 82},
      {"smiles": "O=C(c1cc(C2CC2)on1)N1CCN(C(c2ccccc2)c2ccccc2)CC1", "viability": 94.6},
      {"smiles": "O=C(C1COc2ccccc2O1)N1CCCC1", "note": "(stereo not drawn)", "viability": 93.1},
      {"smiles": "CCCCOC(=O)Nc1nc2ccc(OC)cc2s1", "viability": 83.3},
      {"smiles": "CCn1cc(C(=O)NCC2CCCO2)c(=O)c2cc(S(=O)(=O)N(C)C3CCCCC3)ccc21", "note": "(stereo not drawn)", "viability": 80},
      {"smiles": "CCCNC(=O)CS(=O)(=O)Cc1nc(-c2cccc(OC)c2)oc1C", "viability": 91.7},
      {"smiles": "CC(=O)C1=C(N2CCCCC2)CCC1=O", "viability": 86.8},
      {"smiles": "CCOC(=O)C1CCN(Cc2ccc(F)c(Br)c2)CC1", "viability": 92.8},
      {"smiles": "Cc1ccc(N(C(=O)c2ccncc2)C2C=CS(=O)(=O)C2)cc1", "note": "(stereo not drawn)", "viability": 97.5},
      {"smiles": "COc1ccc(CCNC(=O)C2(C)CCC(=O)N2Cc2ccc3c(c2)OCO3)cc1OC", "note": "(stereo not drawn)", "viability": 87.2},
      {"smiles": "COc1ccc(C2c3c(oc4ccccc4c3=O)C(=O)N2c2ccc(C)cn2)cc1OC", "note": "(stereo not drawn)", "viability": 71},
      {"smiles": "CCn1cc(C(=O)NCCCOC)c(=O)c2cc(S(=O)(=O)N(C)C)ccc21", "viability": 111},
      {"smiles": "Cc1cc(C)nc(/N=C2\\NC(=O)CC(C(=O)O)N2c2ccc(Cl)cc2)n1", "note": "(stereo not drawn)", "viability": 92.9},
      {"smiles": "O=C(O)c1ccccc1S(=O)(=O)NCC(O)COc1ccc(Br)cc1", "note": "(stereo not drawn)", "viability": 93.6},
      {"smiles": "COC(=O)Cn1c(=NC(=O)CSCC(=O)Nc2cc(C)on2)sc2ccccc21", "viability": 85.5},
      {"smiles": "COc1ccc(S(=O)(=O)N(CC(=O)N2CCN(c3ccccc3OC)CC2)c2ccccc2)cc1", "viability": 95.4},
      {"smiles": "CCOc1ccccc1NC(=O)CC1Nc2cc(C)c(C)cc2NC1=O", "note": "(stereo not drawn)", "viability": 85},
      {"smiles": "COc1ccc(N2Cc3ccccc3C2)cc1Cl", "viability": 94},
      {"smiles": "CCOC(=O)C(CC)n1nc(C)n2c(cc3sccc32)c1=O", "note": "(stereo not drawn)", "viability": 84.2},
      {"smiles": "CCOC(=O)C(CC)(CCC(=O)O)c1csc(N)n1", "note": "(stereo not drawn)", "viability": 94.2},
      {"smiles": "CCOc1ccc(NC(=O)CN2C(=O)C3CCCN3C2=O)cc1", "note": "(stereo not drawn)", "viability": 97.5},
      {"smiles": "CCOC(=O)N1CCN(C(=O)COc2ccc(S(=O)(=O)NC(C)C)cc2)CC1", "viability": 90},
      {"smiles": "O=C(NC1CCCc2ccccc21)c1ccc(CNc2c(N3CCOCC3)c(=O)c2=O)cc1", "note": "(stereo not drawn)", "viability": 77.5},
      {"smiles": "CNC(=O)c1ccsc1NC(=O)c1ccccc1", "viability": 84.5},
      {"smiles": "N#Cc1cc2c(nc1SCC(=O)N1CCCCC1)CCCC2", "viability": 86.4},
      {"smiles": "COc1ccc(N2CCN(c3oc(COc4ccccc4Cl)nc3C#N)CC2)cc1", "viability": 83.6},
      {"smiles": "COc1ccccc1S(=O)(=O)Cc1ccc(C(=O)N2CCN(c3ccc(C)cc3)C(C)C2)o1", "note": "(stereo not drawn)", "viability": 56.3},
      {"smiles": "CCOC(=O)N1CCC(c2cc(=O)n3[nH]c(C)c(-c4ccc(F)cc4)c3n2)CC1", "viability": 65.5},
      {"smiles": "O=C1CCCC2=C1C(c1cccc(Br)c1)n1nc(-c3ccco3)nc1N2", "note": "(stereo not drawn)", "viability": 100},
      {"smiles": "CCc1ccccc1NC(=O)c1cnc2n(c1=O)CCS2", "viability": 88.1},
      {"smiles": "CC(CCc1ccco1)NC(=O)Cn1ncc2c1-c1ccccc1OC2", "note": "(stereo not drawn)", "viability": 81},
      {"smiles": "COc1cccc(NC(=O)C2CCCN(S(=O)(=O)c3cccc4cccnc34)C2)c1", "note": "(stereo not drawn)", "viability": 89.3},
      {"smiles": "COc1ccc(C(=O)Nc2nncs2)c(OC)c1", "viability": 90.5},
      {"smiles": "CNC(=O)c1ccccc1NC(=O)c1c(O)c2c([nH]c1=O)CCCC2", "viability": 99.9},
      {"smiles": "Cc1occc1C(=O)N1CCN(Cc2ccccc2)CC1", "viability": 86},
      {"smiles": "CN(C)CCCN1C(=O)CSC1c1ccccc1", "note": "(stereo not drawn)", "viability": 90.1},
      {"smiles": "CCc1ccc(N(CC(=O)NC2CCCC2)S(=O)(=O)c2c(C)noc2C)cc1", "viability": 80.2},
      {"smiles": "CSc1cccc(NC(=O)C2CCN(S(=O)(=O)c3ccc(F)cc3)CC2)c1", "viability": 85.3},
      {"smiles": "O=C(CSc1nnc(Cn2c(=O)sc3ccccc32)n1-c1ccccc1)Nc1nccs1", "viability": 84}
    ]}
  ]
}
